Of roughly 8,800 targets only a part is listed; those with a hit were picked by preference. About 0.5% of all pairs of compound and target were hits.
Compound: C[C@H](C1=CC=C(C=C1)C(=O)NC2=C3C=CNC3=NC=C2)N
Assay: log2 fold change, soluble protein after heating vs DMSO (PISA); higher = thermal stabilisation; K562 lysate, 10 uM; active = over 0.2 and 3.5 SD of the protein, either way, in both replicates (recomputed)
In short: (§1)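 Pellets of K562 cells were dounce-homogenised in PBS pH 7.4 with 1 mM MgCl2, and the crude extract was held at 1 mg/mL protein for a 30 min treatment with 10 μM compound. Aliquots were heated for 3 min over 48°C-58°C and pooled before NP-40 was added to 0.5% at 4°C. The supernatant from 21,000xg for 90 min was quantified by TMTpro 16plex LC-MS/MS with channel sums equalised. Values are reported from duplicates as log-two fold change in thermal stability relative to solvent controls.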

Sequence of UniProt P22314 (P22314 whole entry, looked up): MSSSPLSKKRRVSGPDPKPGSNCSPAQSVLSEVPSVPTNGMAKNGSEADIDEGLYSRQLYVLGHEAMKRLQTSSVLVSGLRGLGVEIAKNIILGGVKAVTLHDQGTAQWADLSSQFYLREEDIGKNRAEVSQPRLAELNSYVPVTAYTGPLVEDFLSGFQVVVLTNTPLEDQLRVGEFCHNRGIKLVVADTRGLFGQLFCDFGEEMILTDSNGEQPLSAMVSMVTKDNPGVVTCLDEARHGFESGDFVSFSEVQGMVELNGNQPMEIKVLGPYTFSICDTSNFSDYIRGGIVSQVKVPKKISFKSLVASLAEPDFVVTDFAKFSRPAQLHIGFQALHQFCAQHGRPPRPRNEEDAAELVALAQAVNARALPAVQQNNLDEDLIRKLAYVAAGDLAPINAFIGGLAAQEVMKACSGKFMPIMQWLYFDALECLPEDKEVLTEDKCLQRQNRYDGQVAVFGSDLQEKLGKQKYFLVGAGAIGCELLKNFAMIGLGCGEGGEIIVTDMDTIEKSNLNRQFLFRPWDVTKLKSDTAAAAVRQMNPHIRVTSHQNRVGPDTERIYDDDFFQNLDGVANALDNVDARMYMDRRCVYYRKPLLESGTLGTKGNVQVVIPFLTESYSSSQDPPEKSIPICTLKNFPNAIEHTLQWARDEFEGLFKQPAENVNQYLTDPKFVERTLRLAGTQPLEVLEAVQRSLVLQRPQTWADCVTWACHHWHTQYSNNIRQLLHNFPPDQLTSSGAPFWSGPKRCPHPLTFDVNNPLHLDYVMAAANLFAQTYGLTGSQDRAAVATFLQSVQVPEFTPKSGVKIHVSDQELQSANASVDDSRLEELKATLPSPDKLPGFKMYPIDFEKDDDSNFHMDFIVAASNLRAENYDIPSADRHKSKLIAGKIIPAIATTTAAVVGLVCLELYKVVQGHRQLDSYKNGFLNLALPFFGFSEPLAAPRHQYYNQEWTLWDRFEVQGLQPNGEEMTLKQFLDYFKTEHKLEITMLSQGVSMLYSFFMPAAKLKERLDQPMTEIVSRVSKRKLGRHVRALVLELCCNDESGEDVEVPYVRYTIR
Sequence of UniProt Q96F44 (Q96F44 whole entry, looked up): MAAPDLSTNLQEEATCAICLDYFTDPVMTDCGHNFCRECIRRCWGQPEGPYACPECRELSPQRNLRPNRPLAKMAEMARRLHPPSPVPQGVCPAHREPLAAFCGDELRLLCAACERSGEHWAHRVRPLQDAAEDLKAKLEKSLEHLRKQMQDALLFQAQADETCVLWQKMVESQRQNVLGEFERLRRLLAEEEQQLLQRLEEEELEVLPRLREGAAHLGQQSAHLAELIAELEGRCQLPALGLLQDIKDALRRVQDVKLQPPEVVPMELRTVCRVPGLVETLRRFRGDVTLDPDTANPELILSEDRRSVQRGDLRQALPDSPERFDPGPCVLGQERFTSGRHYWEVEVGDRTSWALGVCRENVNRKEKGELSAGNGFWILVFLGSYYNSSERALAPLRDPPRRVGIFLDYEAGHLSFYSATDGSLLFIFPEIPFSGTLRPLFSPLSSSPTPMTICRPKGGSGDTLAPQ
Sequence of UniProt Q9Y4P3 (Q9Y4P3 whole entry, looked up): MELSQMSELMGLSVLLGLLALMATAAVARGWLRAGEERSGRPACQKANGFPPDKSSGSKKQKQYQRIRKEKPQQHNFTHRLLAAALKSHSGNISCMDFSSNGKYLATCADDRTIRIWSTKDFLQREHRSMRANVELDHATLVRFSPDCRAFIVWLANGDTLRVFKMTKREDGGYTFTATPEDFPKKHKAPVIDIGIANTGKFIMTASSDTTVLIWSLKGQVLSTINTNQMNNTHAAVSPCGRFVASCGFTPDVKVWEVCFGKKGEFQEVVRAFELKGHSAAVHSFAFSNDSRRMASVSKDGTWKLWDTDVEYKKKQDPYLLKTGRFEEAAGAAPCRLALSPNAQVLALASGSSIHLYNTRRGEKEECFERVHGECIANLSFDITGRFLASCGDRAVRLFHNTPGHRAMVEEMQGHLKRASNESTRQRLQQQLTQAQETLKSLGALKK
Sequence of UniProt Q96S44 (Q96S44 whole entry, looked up): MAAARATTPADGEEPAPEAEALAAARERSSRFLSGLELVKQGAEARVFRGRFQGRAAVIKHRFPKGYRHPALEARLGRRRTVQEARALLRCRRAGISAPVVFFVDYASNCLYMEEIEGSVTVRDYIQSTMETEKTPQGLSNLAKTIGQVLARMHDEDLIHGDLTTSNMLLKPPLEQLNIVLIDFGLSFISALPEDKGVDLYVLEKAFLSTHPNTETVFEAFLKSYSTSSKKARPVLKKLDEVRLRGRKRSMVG
Sequence of UniProt P36406 (P36406 whole entry, looked up): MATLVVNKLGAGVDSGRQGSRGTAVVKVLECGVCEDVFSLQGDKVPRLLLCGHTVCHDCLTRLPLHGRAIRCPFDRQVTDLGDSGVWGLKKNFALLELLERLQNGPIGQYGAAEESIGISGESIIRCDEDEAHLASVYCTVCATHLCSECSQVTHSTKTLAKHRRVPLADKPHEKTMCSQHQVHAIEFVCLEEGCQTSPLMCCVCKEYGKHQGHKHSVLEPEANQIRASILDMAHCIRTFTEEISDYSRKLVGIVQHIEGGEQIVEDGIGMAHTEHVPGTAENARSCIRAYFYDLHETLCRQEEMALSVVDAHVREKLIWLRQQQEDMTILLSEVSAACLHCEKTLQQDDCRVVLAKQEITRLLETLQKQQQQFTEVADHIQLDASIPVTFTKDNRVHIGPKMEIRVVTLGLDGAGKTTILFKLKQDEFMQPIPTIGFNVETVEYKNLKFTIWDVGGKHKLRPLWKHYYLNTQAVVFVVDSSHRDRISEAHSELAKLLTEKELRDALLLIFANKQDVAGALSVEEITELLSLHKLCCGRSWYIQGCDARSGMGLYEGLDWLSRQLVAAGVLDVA
Sequence of UniProt Q9UPN9 (Q9UPN9 whole entry, looked up): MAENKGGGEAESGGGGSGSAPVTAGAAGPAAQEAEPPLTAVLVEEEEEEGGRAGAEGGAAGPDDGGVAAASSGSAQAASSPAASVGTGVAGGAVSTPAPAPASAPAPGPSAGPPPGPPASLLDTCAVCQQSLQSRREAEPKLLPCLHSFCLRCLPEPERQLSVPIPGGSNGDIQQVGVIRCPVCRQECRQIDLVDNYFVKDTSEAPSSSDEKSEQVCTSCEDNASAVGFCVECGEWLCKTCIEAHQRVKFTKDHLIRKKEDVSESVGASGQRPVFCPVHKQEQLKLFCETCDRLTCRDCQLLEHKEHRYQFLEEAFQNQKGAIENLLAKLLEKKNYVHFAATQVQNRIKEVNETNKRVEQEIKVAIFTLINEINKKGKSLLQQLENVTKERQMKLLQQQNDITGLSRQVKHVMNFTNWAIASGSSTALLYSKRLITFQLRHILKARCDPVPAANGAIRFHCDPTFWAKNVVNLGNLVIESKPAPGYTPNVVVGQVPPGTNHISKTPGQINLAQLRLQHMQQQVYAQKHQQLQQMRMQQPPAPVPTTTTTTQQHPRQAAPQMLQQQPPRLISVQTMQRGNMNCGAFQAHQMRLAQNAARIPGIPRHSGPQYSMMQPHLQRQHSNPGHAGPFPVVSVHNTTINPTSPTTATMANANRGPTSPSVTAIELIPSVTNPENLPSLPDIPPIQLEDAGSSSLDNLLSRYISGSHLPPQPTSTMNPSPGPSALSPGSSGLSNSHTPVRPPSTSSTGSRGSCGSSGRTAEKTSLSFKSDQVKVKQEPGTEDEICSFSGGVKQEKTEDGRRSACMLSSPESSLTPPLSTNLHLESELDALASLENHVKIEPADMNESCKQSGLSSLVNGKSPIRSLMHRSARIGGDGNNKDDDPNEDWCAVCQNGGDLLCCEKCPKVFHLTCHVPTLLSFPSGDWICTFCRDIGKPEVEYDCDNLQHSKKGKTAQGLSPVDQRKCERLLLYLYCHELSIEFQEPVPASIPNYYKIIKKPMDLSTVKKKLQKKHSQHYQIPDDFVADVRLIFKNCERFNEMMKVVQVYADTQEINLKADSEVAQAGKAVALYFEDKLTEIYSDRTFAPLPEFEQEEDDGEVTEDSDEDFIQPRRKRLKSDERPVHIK
Sequence of UniProt Q9Y5K5 (Q9Y5K5 whole entry, looked up): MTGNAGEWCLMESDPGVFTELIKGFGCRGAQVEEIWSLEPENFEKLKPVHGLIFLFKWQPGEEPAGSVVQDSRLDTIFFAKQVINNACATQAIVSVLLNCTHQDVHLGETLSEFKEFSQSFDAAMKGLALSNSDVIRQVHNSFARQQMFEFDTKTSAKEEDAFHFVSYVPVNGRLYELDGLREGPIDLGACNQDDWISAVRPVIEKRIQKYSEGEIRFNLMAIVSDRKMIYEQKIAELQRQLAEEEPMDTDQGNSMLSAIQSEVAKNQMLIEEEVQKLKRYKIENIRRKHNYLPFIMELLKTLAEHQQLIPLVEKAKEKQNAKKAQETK
Sequence of UniProt O60704 (O60704 whole entry, looked up): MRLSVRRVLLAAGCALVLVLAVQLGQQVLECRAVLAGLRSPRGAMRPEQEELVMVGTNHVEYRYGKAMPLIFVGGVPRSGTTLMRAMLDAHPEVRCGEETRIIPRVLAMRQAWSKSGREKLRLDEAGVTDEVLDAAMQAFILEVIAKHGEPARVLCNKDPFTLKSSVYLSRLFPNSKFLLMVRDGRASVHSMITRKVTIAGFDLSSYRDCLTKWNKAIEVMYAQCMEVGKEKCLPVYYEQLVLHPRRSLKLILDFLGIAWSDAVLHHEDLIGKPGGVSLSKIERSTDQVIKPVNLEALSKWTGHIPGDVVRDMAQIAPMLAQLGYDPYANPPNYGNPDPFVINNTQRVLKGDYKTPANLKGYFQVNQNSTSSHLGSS
Sequence of UniProt Q9NX07 (Q9NX07 whole entry, looked up): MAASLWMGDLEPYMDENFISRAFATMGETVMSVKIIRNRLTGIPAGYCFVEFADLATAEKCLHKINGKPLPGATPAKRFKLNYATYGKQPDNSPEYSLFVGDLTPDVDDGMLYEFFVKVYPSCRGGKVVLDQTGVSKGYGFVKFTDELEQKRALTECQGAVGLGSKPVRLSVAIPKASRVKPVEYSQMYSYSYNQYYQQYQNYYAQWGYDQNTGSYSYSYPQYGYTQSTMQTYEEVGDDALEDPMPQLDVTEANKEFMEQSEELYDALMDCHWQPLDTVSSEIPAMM

log2 fold change, inactive:
TUBA1B (UniProt P68363) -0.015, TUT4 (UniProt Q5TAX3) -0.064, TBL2 (UniProt Q9Y4P3) -0.068, TK1 (UniProt P04183) -0.133, TTC5 (UniProt Q8N0Z6) -0.064, TRNAU1AP (UniProt Q9NX07) -0.221, UBR5 (UniProt O95071) -0.01, TRAF2 isoform 2 (UniProt Q12933) -0.047, UCHL5 isoform 3 (UniProt Q9Y5K5) 0.121, TRIM23 (UniProt P36406) -0.235, TRIM11 (UniProt Q96F44) -0.006

Compound: C[C@H](Nc1ncnc2nc[nH]c12)c1cc2cccc(Cl)c2c(=O)n1-c1ccccc1 [duvelisib]
Assay: as above
In short: as §1

log2 fold change, inactive:
TBCE (UniProt Q15813) 0.025, TNPO3 (UniProt Q9Y5L0) 0.025, TRIM33 (UniProt H0Y612) 0.012, TPST2 (UniProt O60704) -0.029, UBR4 (UniProt Q5T4S7) -0.001, TTK (UniProt P33981) -0.031, TP53RK (UniProt Q96S44) -0.029, TUBGCP3 (UniProt Q96CW5) 0.036, UBR3 isoform 4 (UniProt Q6ZT12) -0.003, TRIM33 isoform 2 (UniProt Q9UPN9) -0.002, TOE1 (UniProt Q96GM8) 0.052, UBA1 (UniProt P22314) 0.011
